Key:
Experiment in all cases: PBM binding z-score (relative to random genomic background probes); higher = stronger binding; sequences stand for … in GC…GCGATTGACAGCGTAGAATGAAGG
[1] = tested on: RARb homodimer (NR concentration 270 nM)
In short: (§1)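 Each nuclear receptor dimer, without ligand, was incubated for 1 h on custom Agilent 4×180K protein-binding microarrays. Binding was detected with antibodies against each partner (one per run), and scanned fluorescence was regression-normalized. The binding z-scores are referenced to random human genomic background probes.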

[2] = tested on: RARg:RXRa (NR concentration 270 nM, RXRa partner concentration 90 nM)
In short: as §1

[3] = tested on: RARg homodimer (NR concentration 270 nM)
In short: as §1

[4] = tested on: RXRa DBDmut IVT, anti-RXR (DBD mutation: RXRa K156A/R161A, NR concentration 90 nM)
In short: as §1

[5] = tested on: RXRa homodimer (NR concentration 180 nM)
In short: as §1

[6] = tested on: THRa:RXRa (NR concentration 90 nM, RXRa partner concentration 90 nM)
In short: as §1

[7] = tested on: THRa homodimer (NR concentration 90 nM)
In short: as §1

[8] = tested on: VDR homodimer (NR concentration 270 nM)
In short: as §1

Row | Sequence | PBM binding z-score [1] | PBM binding z-score [2] | PBM binding z-score [3] | PBM binding z-score [4] | PBM binding z-score [5] | PBM binding z-score [6] | PBM binding z-score [7] | PBM binding z-score [8]
1 | TAGCCTAGGTCAGATCGGGCCAGTCTACGCTATA | 2.16 | 2.51 | 3.36 | -0.601 | 1.31 | 4.1 | -0.0683 | -0.368
2 | TCGAGTAGATTACGGGGGCATTCAGGGATGAAGA | 1.26 | 1.41 | 0.834 | 1.65 | 1.35 | 3.66 | 0.874 | 3.02
3 | CGTCAAAGTTCAACTAATGTAACGTAAAGCACGC | 3.96 | 5.66 | 6.9 | 4.76 | 4.75 | 3.31 | 0.305 | 4.13
4 | ATATGTGGGTTAGGGTCATTCAGAAAGTAGGGAA | 3.67 | 4.16 | 3.23 | 2.95 | 5.55 | 4.42 | 4.11 | 4.92
5 | CCGAGTAGGGTACGAGGGGGCATTCAGTGCGAAT | 1.62 | 1.87 | 1.59 | 1.73 | 1.03 | 2.64 | 0.475 | 4.03
6 | CTGTGTAGGTTAAGGGGGTCATTCAGTTTGAAAG | 4.19 | 5.13 | 4.04 | 2.68 | 5.91 | 3.89 | 2.98 | 5.36
7 | CTATGTAGGTAAAGGGGGTCATTCAGTTTGAAAG | 3.55 | 4.43 | 2.93 | 2.5 | 5.6 | 3.66 | 1.73 | 6.01

From the supplement of paper PMC6555819
